Data published in PubChem BioAssay.
Results with a measured potency or affinity are listed apart. Activity calls are given as the source filed them. Unless noted, the rule behind the calls is not given here.

target: Calcium-dependent protein kinase 1 (Plasmodium falciparum (isolate 3D7)) (UniProt P62344); assay: PfCDPK1 kinase inhibitors, biochemical, TCAMS library (AID 1159585; cut-off not given, nearly all actives have IC50 up to about 0.98 µM;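 note: inhibitors leave more ATP so luminescence rises with inhibition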); details: recombinant PfCDPK1, Kinase-Glo ATP depletion luminescence
Sequence (P62344 whole entry, looked up): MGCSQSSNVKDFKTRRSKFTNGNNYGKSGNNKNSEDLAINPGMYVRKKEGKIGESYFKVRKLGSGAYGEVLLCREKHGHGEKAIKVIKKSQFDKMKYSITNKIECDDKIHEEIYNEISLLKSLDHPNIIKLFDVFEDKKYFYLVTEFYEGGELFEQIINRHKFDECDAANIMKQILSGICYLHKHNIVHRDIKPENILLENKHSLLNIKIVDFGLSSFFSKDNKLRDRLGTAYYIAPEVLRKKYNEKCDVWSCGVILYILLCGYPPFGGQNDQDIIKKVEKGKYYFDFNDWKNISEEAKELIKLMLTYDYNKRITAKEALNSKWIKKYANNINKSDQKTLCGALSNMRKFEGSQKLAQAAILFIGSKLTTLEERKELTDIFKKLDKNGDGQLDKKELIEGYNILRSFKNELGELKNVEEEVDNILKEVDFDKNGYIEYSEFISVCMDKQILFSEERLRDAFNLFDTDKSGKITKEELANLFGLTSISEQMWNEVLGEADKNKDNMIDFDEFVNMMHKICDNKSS

outcome, inactive:
OCCc1ccc(Nc2nccc(-c3nnc4ccccn34)n2)cc1, COc1ccc(Cn2ccc3c4c(N)nc(N)nc4ccc32)cc1, O=C(NCCSCc1c(F)cccc1Cl)c1cnc2c(c1)nc(-c1cnc(-c3ccccc3)[nH]1)n2CCc1cnc[nH]1, O=C(CSc1nccn1C1CCCC1)Nc1cc(C(F)(F)F)ccc1Cl, OC(CNCc1ccccc1OCc1ccccc1)c1cccc(Br)c1 (stereo not given), NC1CCN(Cc2cccc(-c3ccc(-c4nc5ccccc5[nH]4)s3)c2)C1 (stereo not given), CN1CCN(c2ccc(-c3cc(-c4ccncc4)c(-c4ccc(Cl)c(O)c4)o3)cc2)CC1, CC(C)C1=C[C@H]2C[C@]3(C4OCCO4)[C@@H]4CC[C@@H](C)[C@H]4C[C@@]2(C(=O)OCC2COCO2)[C@]13C(=O)OC(c1ccccc1)c1ccccc1 (stereo not given in full), Cc1ccc(CNC(=O)[C@H](CCCN)Nc2nc(Nc3ccccc3)ncc2C)cc1, CCn1c(Sc2ccc([N+](=O)[O-])c(C#N)c2)nnc1-c1ccc(Cl)cc1, Cc1cccc(NC(=O)Nc2cccc(-c3ccc(-c4nc5ccc(C(F)(F)F)cc5[nH]4)cc3)c2)c1, CN1CCCC(CN2CCN(Cc3cccc(-c4ccc(-c5nc6ccc(F)cc6[nH]5)cc4)c3)CC2)C1 (stereo not given), CN1CCC(N2CCN(CCOc3cc(NC(=O)/C=C/c4ccccc4Cl)ccc3Br)CC2)CC1, Cc1nc(N)nc(N)c1OCc1cccc2ccccc12, CN(C1CCC(NC(=O)/C=C/c2ccccc2)CC1)C1CC2(CCN(C(=O)OC(C)(C)C)CC2)c2ccccc21 (stereo not given), O=C(Oc1ccc(C2CNCCc3c2cc(OC(=O)c2ccc(O)cc2)c(OC(=O)c2ccc(O)cc2)c3Cl)cc1)c1ccc(O)cc1 (stereo not given), Nc1ccc2[nH]cc(C3CCN(CCC4CCN(C(=O)/C=C/c5ccc(Cl)c(Cl)c5)CC4)CC3)c2n1, COc1cc(N(C)Cc2cnc3nc(N)nc(N)c3n2)cc(OC)c1OC, COc1ccc2ncn(-c3ccc(C(N)=O)c(OCc4ccccc4C(F)(F)F)c3)c2c1, Oc1ccc(CCNc2nc(NCc3ccccc3-c3cccc(Cl)c3)nc(N3CCNCC3)n2)cc1, NC1CCCN(Cc2ccc(-c3ccc(-c4nc5ccccc5[nH]4)s3)cc2)C1 (stereo not given), CCCc1ccc(NC(=O)c2cccc(CN3CCCN(Cc4cccc(C#N)c4)CC3)c2)cc1, CN(C)CCOc1ccc(-c2cc(-c3ccc(Cl)c(O)c3)c(-c3ccncc3)[nH]2)cc1, COc1ccc(CC(=O)Nc2ccc(-c3cccc(-c4nc5c(C)cccc5[nH]4)c3)cc2)cc1O, COc1cccc(OC)c1OCCCOc1c(C)nc(N)nc1N, c1csc(-c2nc(NCC3CCCO3)ncc2-c2ccsc2)n1 (stereo not given), COc1ccccc1C1CCN(CCN2CCC(NC(=O)c3ccc(-c4ccc(C#N)cc4)cc3)CC2)CC1, CCCCCN1CCCC(NS(=O)(=O)c2ccc(C(=O)Nc3cccc(C(F)(F)F)c3)cc2)C1 (stereo not given), CCCCc1ccc(-c2c(N)nc(N)nc2CC)cc1, Cc1cc2c(/C=C/C(=O)NC3CCC(CCN4CCc5ccc(C#N)cc5CC4)CC3)cccc2[nH]1 (stereo not given), O=C(Nc1ccc(Cl)c(Cl)c1)N1CCC(CNCc2cccc([N+](=O)[O-])c2)CC1, CN1CCCc2ccc(NC(=O)Nc3ccc(Cl)c(Cl)c3)cc2C1, Cc1ccc(Cn2ncc(N3C[C@@H](C)N[C@@H](C)C3)c(Cl)c2=O)cc1NC(=O)Nc1ccc(-c2ccccc2)cc1, Cc1cc(NN=Cc2ccc(Cl)cc2)c2ccc(F)cc2n1, CCc1nc(N)nc(N)c1-c1ccc(C(C)(C)C)cc1, Cc1nn(-c2ccnc3cc(Cl)ccc23)c(C)c1C(=O)NCc1cc(Cl)cc(Cl)c1, Cc1nc(Nc2ccc(C)c(Cl)c2)c2c(C)noc2n1, Cc1onc(-c2ccccc2)c1-c1nc(NC2CCCC(C)C2)no1 (stereo not given), O=C(N[C@H]1CCN(CCc2ccc(O[C@H]3CCNC3)c(Cl)c2)C1)c1ccc(Cl)c(Cl)c1, FC(F)(F)COc1c(CCNCCCCNCCc2ccc3ccccc3c2OCC(F)(F)F)ccc2ccccc12

target: Plasmodium falciparum protein kinase 6 (PK6, PF3D7_1337100) (UniProt Q8IDW1); assay: PfPK6 kinase inhibitors, biochemical, TCAMS library (AID 1159586); details: recombinant PfPK6, Kinase-Glo ATP depletion luminescence
Sequence (Q8IDW1 1-305): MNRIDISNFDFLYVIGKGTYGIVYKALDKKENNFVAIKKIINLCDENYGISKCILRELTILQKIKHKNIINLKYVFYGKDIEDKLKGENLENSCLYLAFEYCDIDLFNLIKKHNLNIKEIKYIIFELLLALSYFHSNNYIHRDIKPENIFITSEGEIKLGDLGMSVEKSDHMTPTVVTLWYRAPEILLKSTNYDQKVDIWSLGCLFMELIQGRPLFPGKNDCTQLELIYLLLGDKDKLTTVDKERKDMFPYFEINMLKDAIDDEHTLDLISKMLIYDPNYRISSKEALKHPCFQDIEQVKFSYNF

outcome, inactive:
OCCc1ccc(Nc2nccc(-c3nnc4ccccn34)n2)cc1, COc1ccc(Cn2ccc3c4c(N)nc(N)nc4ccc32)cc1, O=C(NCCSCc1c(F)cccc1Cl)c1cnc2c(c1)nc(-c1cnc(-c3ccccc3)[nH]1)n2CCc1cnc[nH]1, O=C(CSc1nccn1C1CCCC1)Nc1cc(C(F)(F)F)ccc1Cl, OC(CNCc1ccccc1OCc1ccccc1)c1cccc(Br)c1 (stereo not given), NC1CCN(Cc2cccc(-c3ccc(-c4nc5ccccc5[nH]4)s3)c2)C1 (stereo not given), CN1CCN(c2ccc(-c3cc(-c4ccncc4)c(-c4ccc(Cl)c(O)c4)o3)cc2)CC1, CC(C)C1=C[C@H]2C[C@]3(C4OCCO4)[C@@H]4CC[C@@H](C)[C@H]4C[C@@]2(C(=O)OCC2COCO2)[C@]13C(=O)OC(c1ccccc1)c1ccccc1 (stereo not given in full), Cc1ccc(CNC(=O)[C@H](CCCN)Nc2nc(Nc3ccccc3)ncc2C)cc1, CCn1c(Sc2ccc([N+](=O)[O-])c(C#N)c2)nnc1-c1ccc(Cl)cc1, Cc1cccc(NC(=O)Nc2cccc(-c3ccc(-c4nc5ccc(C(F)(F)F)cc5[nH]4)cc3)c2)c1, CN1CCCC(CN2CCN(Cc3cccc(-c4ccc(-c5nc6ccc(F)cc6[nH]5)cc4)c3)CC2)C1 (stereo not given), CN1CCC(N2CCN(CCOc3cc(NC(=O)/C=C/c4ccccc4Cl)ccc3Br)CC2)CC1, Cc1nc(N)nc(N)c1OCc1cccc2ccccc12, CN(C1CCC(NC(=O)/C=C/c2ccccc2)CC1)C1CC2(CCN(C(=O)OC(C)(C)C)CC2)c2ccccc21 (stereo not given), O=C(Oc1ccc(C2CNCCc3c2cc(OC(=O)c2ccc(O)cc2)c(OC(=O)c2ccc(O)cc2)c3Cl)cc1)c1ccc(O)cc1 (stereo not given), Nc1ccc2[nH]cc(C3CCN(CCC4CCN(C(=O)/C=C/c5ccc(Cl)c(Cl)c5)CC4)CC3)c2n1, COc1cc(N(C)Cc2cnc3nc(N)nc(N)c3n2)cc(OC)c1OC, COc1ccc2ncn(-c3ccc(C(N)=O)c(OCc4ccccc4C(F)(F)F)c3)c2c1, Oc1ccc(CCNc2nc(NCc3ccccc3-c3cccc(Cl)c3)nc(N3CCNCC3)n2)cc1, NC1CCCN(Cc2ccc(-c3ccc(-c4nc5ccccc5[nH]4)s3)cc2)C1 (stereo not given), CCCc1ccc(NC(=O)c2cccc(CN3CCCN(Cc4cccc(C#N)c4)CC3)c2)cc1, CN(C)CCOc1ccc(-c2cc(-c3ccc(Cl)c(O)c3)c(-c3ccncc3)[nH]2)cc1, COc1ccc(CC(=O)Nc2ccc(-c3cccc(-c4nc5c(C)cccc5[nH]4)c3)cc2)cc1O, COc1cccc(OC)c1OCCCOc1c(C)nc(N)nc1N, c1csc(-c2nc(NCC3CCCO3)ncc2-c2ccsc2)n1 (stereo not given), COc1ccccc1C1CCN(CCN2CCC(NC(=O)c3ccc(-c4ccc(C#N)cc4)cc3)CC2)CC1, CCCCCN1CCCC(NS(=O)(=O)c2ccc(C(=O)Nc3cccc(C(F)(F)F)c3)cc2)C1 (stereo not given), CCCCc1ccc(-c2c(N)nc(N)nc2CC)cc1, Cc1cc2c(/C=C/C(=O)NC3CCC(CCN4CCc5ccc(C#N)cc5CC4)CC3)cccc2[nH]1 (stereo not given), O=C(Nc1ccc(Cl)c(Cl)c1)N1CCC(CNCc2cccc([N+](=O)[O-])c2)CC1, CN1CCCc2ccc(NC(=O)Nc3ccc(Cl)c(Cl)c3)cc2C1, Cc1ccc(Cn2ncc(N3C[C@@H](C)N[C@@H](C)C3)c(Cl)c2=O)cc1NC(=O)Nc1ccc(-c2ccccc2)cc1, Cc1cc(NN=Cc2ccc(Cl)cc2)c2ccc(F)cc2n1, CCc1nc(N)nc(N)c1-c1ccc(C(C)(C)C)cc1, Cc1nn(-c2ccnc3cc(Cl)ccc23)c(C)c1C(=O)NCc1cc(Cl)cc(Cl)c1, Cc1nc(Nc2ccc(C)c(Cl)c2)c2c(C)noc2n1, Cc1onc(-c2ccccc2)c1-c1nc(NC2CCCC(C)C2)no1 (stereo not given), O=C(N[C@H]1CCN(CCc2ccc(O[C@H]3CCNC3)c(Cl)c2)C1)c1ccc(Cl)c(Cl)c1, FC(F)(F)COc1c(CCNCCCCNCCc2ccc3ccccc3c2OCC(F)(F)F)ccc2ccccc12
